# Bioassay records from PubChem BioAssay.
# The list is not random: actives were taken first. Their share in the collection is about 3.3%.
# ERAP1 HTS inh: inhibitors of human ERAP1 aminopeptidase; Q9NZ08; recombinant ERAP1, Leu-AMC fluorescence, 60 min; inhibition, % at 10.7 µM; 340,000 tested, 0.15% active;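 active = mean replicate inhibition of at least 30%, or all replicates individually reaching that 30% level; inactive = mean below 30% and not every replicate reaching it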;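 also: 0% = neutral control wells and 100% = L-leucinethiol positive control wells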
# SIRT5 inh: blocks human SIRT5 desuccinylation of peptide | Q9NXA8 | Purified SirT5, succinyl-peptide AMC, trypsin-coupled fluorescence | inhibition, % at 15 µM | 330,000 tested, 1.1% active | AID 652115; in the data active = inhibition above about 15%
# Target sequence (Q9NXA8 whole entry, looked up): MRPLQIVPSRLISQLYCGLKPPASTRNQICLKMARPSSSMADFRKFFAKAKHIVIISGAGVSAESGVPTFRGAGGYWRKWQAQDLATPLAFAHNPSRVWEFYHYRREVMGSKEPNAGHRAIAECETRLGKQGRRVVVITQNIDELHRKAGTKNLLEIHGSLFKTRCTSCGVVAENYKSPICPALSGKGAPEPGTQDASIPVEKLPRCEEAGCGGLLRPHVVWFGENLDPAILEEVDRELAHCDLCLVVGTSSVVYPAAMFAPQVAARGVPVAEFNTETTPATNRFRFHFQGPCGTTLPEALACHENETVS
# INS-1E GSIS act: GLuc luminescence reporter in INS-1E cells, primary screen for activators of glucose-dependent secretion of insulin. INS-1E GLuc reporter insulin secretion, 2-3 h. activation, % at 16.6 µM. 370,000 tested, 0.61% active. AID 743287;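 active = lowest replicate activation of at least 40%, so every replicate reaches that level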;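 also: 0% = median of neutral control wells and 100% = median of IBMX positive control wells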
# CASP6 VEID inh: blocks human caspase-6 cleavage activity; P55212; purified caspase-6, Z-VEID-R110 cleavage fluorescence; inhibition, % at 12.5 µM; 350,000 tested, 0.53% active; AID 686996;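 active = mean inhibition across replicates at least about 35%, with every replicate also reaching that limit, limit read from the data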;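 also: 0% = median of neutral control wells and 100% = no fluorescence left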
# FGF22 binding: binders of recombinant human FGF22 by thermal shift; activity (Tm shift, normalised), % at 9.99 µM; SYPRO orange fluorescence; percent of sucrose octasulfate shift, DMSO zero; 340,000 tested, 1.5% active;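 active = mean Tm shift, scaled 0 neutral to 100 positive control, at about 1.3% or above, every replicate too, limit read from the data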
# Target sequence (Q9HCT0 whole entry, looked up): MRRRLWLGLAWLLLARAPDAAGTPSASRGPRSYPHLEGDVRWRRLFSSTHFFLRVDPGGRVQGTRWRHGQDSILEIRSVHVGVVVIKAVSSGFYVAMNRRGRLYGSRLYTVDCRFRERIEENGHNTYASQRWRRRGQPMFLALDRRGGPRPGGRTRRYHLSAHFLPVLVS
# Numbers without * were called inactive; / = not tested or not shown; ! = not confirmed by another sample.
SMILES,ERAP1 HTS inh,SIRT5 inh,INS-1E GSIS act,CASP6 VEID inh,FGF22 binding
NNC(=O)Cn1c2ccccc2c2ccccc21,1.4,-3.0,9.6,-4.4,-0.1
Cc1cc(C)n2nc(C(=O)N3CCN(c4ccc([N+](=O)[O-])cc4)CC3)nc2n1,40.9*,2.3,/,-0.6,0.3
Cc1nn(CC(=O)NC2CCS(=O)(=O)C2)c(C)c1S(=O)(=O)N(C)C (configuration not stated),-1.9,0.0,16.1,0.9,-0.3
CC(C)n1c(N)c(C#N)c2ccc([N+](=O)[O-])cc2c1=O,/,-2.9,102.9*,5.0,-0.2
Cc1cc(C)c2c(CN3CCOCC3)cc(=O)oc2c1,/,29.7*,/,-0.1,0.0
O=C(CN1CCOCC1)N[C@@H]1CC[C@H](CCNS(=O)(=O)c2ccccc2F)O[C@@H]1CO,/,/,-2.5,/,/
Cc1ccccc1NC(=O)CCC(=O)N/N=C/c1ccc(F)cc1,-1.9,-8.7,9.1,4.8,43.0*
O=C(Cc1ccc(Br)cc1)OCC(=O)N1CCCCCC1,4.3,/,/,2.7,43.1*
COc1ccc(-c2cc3c(nn2)-c2ccccc2C3=O)cc1,0.8,-0.1,3.3,3.0,42.9*
O=C(Nc1cccc(F)c1)N1CC(=O)N2[C@@H](CO)[C@@H](c3ccc(C#CCC4CCCC4)cc3)[C@@H]2C1,-0.1,4.3,-14.9,1.9,/
COc1cc2c(cc1[N+](=O)[O-])n(C(C)C)c(=O)n2C(C)C,-1.3,1.9,58.3*,4.9,0.0
Cc1ccc(-c2noc(CN(C(=O)c3ccc4c(c3)OCO4)C(C)C)n2)cc1,-1.1,-2.2,15.6,/,-0.2
S=c1cnc2ccccc2[nH]1,-2.9,-0.7,-0.9,5.7,43.2*
O=C(CSc1ncnc2sc(-c3ccccc3)cc12)NC1CCS(=O)(=O)C1 (configuration not stated),-2.4,-0.5,2.1,0.5,43.2*
CCCC[C@@H](O)C1=C(COC)C[C@H]2C(=O)N(Cc3ccccc3)C(=O)[C@H]2[C@H]1CO,-13.2,1.6,/,0.2,-0.2
COc1ccccc1CNS(=O)(=O)c1cc(-c2cc(C)no2)ccc1C(C)C,-3.1,-2.6,46.5*,-4.7,0.1
Fc1cccc(-c2ccc(C3[C@@H]4CN(Cc5ccccc5F)C[C@H]3N4)cc2)c1 (some centres not stated),1.0,-11.1,804.5*!,0.4,/
COc1ccc(S(=O)(=O)N[C@H]2C=C[C@H](CC(=O)N3CCN(c4ccccc4)CC3)O[C@@H]2CO)cc1,-0.1,1.4,-14.5,0.0,-0.2
COc1ccc2c3c(n(C)c2c1)[C@H](CO)N(C(=O)c1ccccc1)CC31CN(CC2CC2)C1,/,/,5.4,/,/
CC(=O)OCC1=C(C(=O)O)N2C(=O)C(NC(=O)Cn3nc(C(F)F)c(Cl)c3C)C2SC1 (configuration not stated),1.2,-4.3,-17.9,30.4,43.1*
COc1ccc(S(=O)(=O)N(C)C[C@H]2OCCCC[C@@H](C)Oc3ccc(NS(=O)(=O)c4cccs4)cc3C(=O)N([C@H](C)CO)C[C@H]2C)cc1,0.4,2.4,-43.5,1.1,0.2
C[C@@H]1CN([C@@H](C)CO)C(=O)c2cc(NC(=O)C3CCCCC3)ccc2O[C@@H](C)CCCCO[C@H]1CN(C)C(=O)C1CCCCC1,2.6,1.6,-22.3,0.7,-0.1
CCOC(=O)C1(CCCc2ccccc2)CCN(C(=O)c2cc(C)nc(C)n2)CC1,18.5,-2.8,-9.9,-4.2,0.4
Cc1ccc(-c2nc3ccc([N+](=O)[O-])cc3[nH]2)cc1,6.0,-3.4,1.2,1.6,1.5*
C[C@@H]1CN([C@H](C)CO)C(=O)Cc2cc(NC(=O)CCN3CCOCC3)ccc2O[C@H]1CN(C)C(=O)Nc1ccc(C(F)(F)F)cc1,-0.3,-5.8,0.2,0.6,0.0
SMILES,ERAP1 HTS inh,SIRT5 inh,INS-1E GSIS act,CASP6 VEID inh,FGF22 binding
CN(CC(=O)Nc1ccc(Cl)c(C(F)(F)F)c1)C(=O)c1cc(=O)[nH]c2ccccc12,-2.7,2.0,-24.0,3.6,-0.2
COc1ccc(OC)c(N=Nc2c(O)c3ccccc3[nH]c2=O)c1,-0.3,/,/,3.2,43.3*
Cc1ccc(-c2csc(NC(=O)c3cccc(C)c3)c2C(=O)O)cc1,4.6,2.6,-8.7,-1.0,-0.2
CCN(CC)Cc1c(O)c(Cl)cc2c(C)cc(=O)oc12,66.0*,/,2.6,23.5,0.5
Nc1nc(NCCOCCO)nc(NCC2CCCO2)c1[N+](=O)[O-] (configuration not stated),4.4,1.1,-11.7,1.8,0.0
CCC(=O)N(C)C[C@@H]1Oc2ncc(C#CC3(O)CCCC3)cc2C(=O)N([C@H](C)CO)C[C@@H]1C,1.9,-5.0,10.2,-1.2,0.0
O=C(CC(CC(=O)c1ccccc1)c1ccccc1)c1ccccc1,0.3,-2.4,21.4,-4.1,0.1
O=C(C1CCCCC1)N1CC[C@@H]2[C@H](CO)Nc3ccc(Br)cc3[C@@H]21,1.3,11.4,-4.6,5.5,-0.3
CC(C)NC(=O)N(C)C[C@@H]1OCCCC[C@H](C)Oc2ccc(N(C)C)cc2C(=O)N([C@H](C)CO)C[C@@H]1C,0.9,1.1,7.9,-2.9,-0.3
Cc1cccc(CN(C)C[C@@H]2OCc3cn(nn3)CCCC(=O)N([C@H](C)CO)C[C@@H]2C)c1,2.5,-4.4,0.4,3.8,-0.3
COc1ccccc1OCCSc1nc2ccccc2n1CC(O)CO (configuration not stated),1.6,18.5*,2.5,1.1,0.0
COc1ccccc1C#Cc1ccc2c(c1)[C@@H]1[C@@H](CCN1C(=O)c1cccc(F)c1)[C@H](CO)N2,0.4,18.2*,-10.6,-1.2,/
NC[C@H](O)c1ccc(O)c(O)c1,2.9,0.1,-31.7,78.9*,-0.4
Cc1cc([N+](=O)[O-])ccc1N,0.7,-0.6,41.6*,-1.8,42.1
O=C(CCc1ccccc1)NNC(=O)Nc1ccccc1,5.0,-0.8,26.6,28.0,43.0*
COc1ccc(CC(=O)NCC2CCCN(Cc3ccccc3Cl)C2)cc1 (configuration not stated),-1.0,16.5*,-7.5,-2.8,-0.1
COCC(=O)N1[C@H](CO)[C@H]2c3ccccc3N(C(=O)c3ccncc3)C[C@H]21,-2.5,-3.3,1.0,5.5,0.2
CC(C)C(=O)NN(C(=O)c1ccccc1)c1ccccc1,5.0,6.7,-9.4,-3.3,0.2
C[C@H](CO)N1C[C@H](C)[C@H](CN(C)S(=O)(=O)c2cn(C)cn2)Oc2ccc(NS(=O)(=O)c3cccs3)cc2C1=O,0.2,15.5*,7.4,-1.3,-0.3
COc1ccc(S(=O)(=O)N(C)[C@H]2C[C@H]3c4cc(-c5ccccc5)ccc4CCN3C(=O)[C@H]2[C@H](C)O)cc1,/,-1.7,-46.7,-0.3,-0.1
COc1ccc(S(=O)(=O)N(C)[C@H]2C[C@H]3c4cc(Oc5ccccc5C)ccc4CCN3C(=O)[C@H]2[C@H](C)O)cc1,/,17.5*,-21.4,-0.3,-0.4
C=CCN1C(=O)/C(=C2/Sc3ccc(OC)cc3N2C)SC1=Nc1ccccc1,-1.9,0.6,0.3,/,43.2*
COC1=CC(=O)c2c(ccc3ncnc(N)c23)C1=O,-2.7,3.4,/,99.8*,0.2
